Experimental data taken from PubChem BioAssay (NCATS).
Where “and” joins values, the source holds several entries; their conditions need not be identical. Equal values may be shown once. Results filed as inconclusive are left out. Calls of active or inactive are those of the source. Unless noted, calls follow the shape of the dose curve; as a rule, active = well fitted curve in the direction sought with a large enough effect; inconclusive = small, poorly fitted or top-dose-only effect, or another doubt; inactive = no such curve, though single readings can be large; an effect the other way counts as inactive or inconclusive.

Columns and labels:
[1] = molecular target: Mitogen-activated protein kinase 10 (Mus musculus) (UniProt Q61831); assay: JNK3 AlphaScreen Assay (AID 530; active = well fitted curve in either direction with a large enough effect, not every such curve was filed as active;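 also: kinase came from lysate of stimulated human HepG2 cells; signal reports phosphorylation of biotinylated GST-cJun 1-79 at Ser73 with 10 µM ATP; % is scaled to controls: 0 for no effect and ±100 for the full control effect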)
Procedure, shortened: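 qHTS format: compounds tested as titrations against IL-1beta/TNF-alpha-activated HepG2 lysate JNK3 with biotin-GST-cJun substrate and 10 uM ATP at room temperature. Loss of anti-phospho-cJun AlphaScreen signal indicates inhibition.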

[2] = Cell Viability - N2a (AID 540); conditions: N2a mouse neuroblastoma cell viability; activity change, negative = cytotoxicity: at 92.2 µM (top of the series); also: nearly all actives have a fitted effect of over 45% in size; also: potency is read from the fitted curve at half-maximal effect;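 as to activity change, negative = cytotoxicity: plate controls were DMSO alone for no effect and tamoxifen control for full effect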
Procedure, shortened: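 Mouse neuroblastoma N2a cells (1500/well) were preincubated 5 hr at 37 °C, then exposed to compounds for 40 hr at 37 °C in complete medium. Viability was read as intracellular ATP by CellTiter-Glo luminescence; AC50 from Hill fits.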

[3] = Cell Viability - HUV-EC-C (AID 542); also: % is scaled to controls: 0 for no effect and ±100 for the full control effect; nearly all actives have a fitted effect of over 35% in size
Procedure, shortened: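 HUV-EC-C normal human vascular endothelial cells, 1000 cells/well, pre-incubated 5 hr at 37 °C, then exposed to compounds for 40 hr at 37 °C in complete medium. Viability measured as intracellular ATP by CellTiter-Glo luminescence; AC50 from Hill fits.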

[4] = Cell Viability - H-4-II-E (AID 543); also: nearly all actives have a fitted effect of over 35% in size; also: potency is read from the fitted curve at half-maximal effect
Procedure, shortened: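 Rat hepatoma H-4-II-E cells (1500/well) were plated, incubated 5 hr at 37 °C, then exposed to compounds for 40 hr at 37 °C. Cellular ATP was read by CellTiter-Glo luminescence; AC50 came from Hill-equation fits of concentration-response data.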

[5] = Cell Viability - Renal Proximal Tubule (AID 545); conditions: renal proximal tubule cells viability, primary cells of rat origin; activity change, negative = cytotoxicity: at 91.7 µM (top of the series);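 also: 0% = DMSO only and -100% = 100 µM tamoxifen; nearly all actives have a fitted effect of over 40% in size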
Procedure, shortened: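 Viability taken as intracellular ATP (CellTiter-Glo luminescence) after 40 hr, 37 °C compound treatment of primary proximal tubule cells from rat kidney, 1000 cells/well; Hill-equation fits of qHTS concentration-response data gave AC50.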

[6] = Cell Viability - Mesenchymal (AID 546); conditions: mesenchymal cells viability, qHTS; activity change, negative = cytotoxicity: at 91.7 µM (top of the series);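 also: cells exposed to compound for 40 hours before reading; 0% = DMSO only and -100% = 100 µM tamoxifen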
Procedure, shortened: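 Human kidney mesenchymal cells from normal renal glomeruli, 1000 cells/well, rested 5 hr at 37 °C, then treated 40 hr at 37 °C in complete medium. Cellular ATP read by CellTiter-Glo luminescence; AC50 from Hill-equation fits.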

[7] = Cellular Toxicity (caspase-3) HepG2 (AID 654);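 also: cells exposed to compound for 16 hours before reading; 0% = DMSO alone and 100% = caspase signal from 100 µM tamoxifen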
Procedure, shortened: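 HepG2 cells (1500/well) in complete medium were treated with compounds for 16 hr at 37 °C. Caspase-3/7 activity was then read as luminescence from peptide-aminoluciferin cleavage. AC50 came from Hill fits, normalized to DMSO and 100 uM tamoxifen.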

[8] = Cellular Toxicity (caspase-3) Jurkat (AID 655);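 also: cells exposed to compound for 16 h at 37 °C before reading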
Procedure, shortened: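 Luminescent Caspase-Glo 3/7 read-out (20 min, room temperature) after 16 h compound treatment at 37 C of 5000 Jurkat cells per well. AC50 derived by Hill-equation fitting, scaled between DMSO basal and 100 uM tamoxifen stimulation.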

[9] = Cellular Toxicity (caspase-3) HUV-EC-C (AID 656);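 also: 0% = DMSO basal and 100% = 100 µM tamoxifen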
Procedure, shortened: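 Luminescent Caspase-Glo 3/7 readout after 16 h, 37 °C compound exposure of HUV-EC-C endothelial cells, 1000 per well, complete medium. AC50 derived by Hill fitting, with DMSO as baseline and 100 uM tamoxifen as full activation.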

[10] = Cellular Toxicity (caspase-3) SHSY5Y (AID 657)
Procedure, shortened: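 Luminescent Caspase-Glo 3/7 read-out, 1 hr room temperature, follows 16 hours of compound treatment of SH-SY5Y cells at 37 °C. Normalization: DMSO basal, 10 uM staurosporine as 100%; AC50 values from Hill-equation concentration-response fits.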

[11] = Cellular Toxicity (caspase-3) BJ (AID 658);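 also: 0% = DMSO basal and 100% = 10 µM staurosporine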
Procedure, shortened: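 BJ human foreskin fibroblasts, 1000 cells/well, treated 16 hours at 37 °C in complete medium; caspase 3/7 activity by Caspase-Glo luminescence after 1 hr at room temperature. Normalized to DMSO and 10 uM staurosporine; AC50 from Hill fits.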

[12] = Cellular Toxicity (caspase-3) MRC-5 (AID 659);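 also: 0% = DMSO basal and 100% = 10 µM staurosporine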
Procedure, shortened: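 MRC-5 human normal lung fibroblasts, 1500 cells/well, treated 16 h at 37 °C in complete medium. Caspase 3/7 measured by Caspase-Glo luminescence after 1 h at room temperature. Normalized to DMSO and 10 uM staurosporine; AC50 from Hill fit.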

[13] = Cellular Toxicity (caspase-3) Mesangial (AID 660); conditions: Potency: caspase-3 activation;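 also: cells exposed to compound for 16 h before the caspase read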
Procedure, shortened: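 Human renal glomerular mesangial cells (1000/well) were treated with compounds for 16 h at 37 °C in complete medium, then caspase 3/7 activity was read by Caspase-Glo luminescence. Data were normalized to DMSO and 100 uM tamoxifen; AC50 from Hill fits.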

[14] = Cellular Toxicity (caspase-3) SK-N-SH (AID 661);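 also: 0% = DMSO basal and 100% = 10 µM staurosporine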
Procedure, shortened: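 SK-N-SH human neuroblastoma cells (1500/well) were treated with compounds for 16 hr at 37 °C in complete medium; caspase 3/7 activity was read by Caspase-Glo luminescence. AC50 came from Hill fits of data normalized to DMSO and 10 uM staurosporine.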

[15] = molecular target: Glucocorticoid receptor (Homo sapiens) (UniProt P04150); assay: GR-GFP Redistribution (AID 450;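 active = compounds whose dose series gives a full or clear partial fitted curve of increased nuclear translocation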; also: potency is read from the fitted curve at half-maximal effect); conditions: U2OS GR-GFP nuclear translocation, laser cytometry, 2 h
[16] = molecular target: Glucocorticoid receptor (Homo sapiens) (UniProt P04150); assay: GR-EFC Redistribution (AID 451; calls by dose curve; also: potency is read from the fitted curve at half-maximal effect); conditions: CHO-K1 GR-EFC translocation, beta-gal luminescence, 2 h
Procedure, shortened: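 CHO-K1 cells expressing nuclear EA and GR-ED fragments of b-gal; compounds titrated up to 46 uM final, 2 h at 37 C. GR nuclear translocation read as complemented b-gal luminescence after 1 h RT detection.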

[17] = molecular target: 3',5'-cyclic-AMP phosphodiesterase 4B (Homo sapiens) (UniProt Q07343); assay: qHTS Assay for Inhibitors of PDE-IV (AID 607; active = well fitted activation curve with a large enough effect in the main read-out, with a control signal flat, not every such curve was filed as active; also: % of control where 0% means no effect)
Procedure, shortened: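 HEK293 ACTOne cells with CNG channel (1000/well), endogenous PDE4; membrane potential dye, compounds up to 22.9 uM final. Fluorescence Ex 535/Em 590; RO 20-1724 (100 uM final) as reference.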

[18] = Cell Viability - NIH 3T3 (AID 541); conditions: NIH 3T3 cell viability, qHTS; activity change, negative = cytotoxicity: at 92.2 µM (top of the series); also: nearly all actives have a fitted effect of over 25% in size; also: potency is read from the fitted curve at half-maximal effect;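 as to activity change, negative = cytotoxicity: plate controls were DMSO alone for no effect and tamoxifen positive control for full effect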
Procedure, shortened: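 NIH 3T3 mouse embryo fibroblasts (1000 cells/well) were plated in complete medium and treated with compound for 40 hr at 37 °C. Viability was read as intracellular ATP by CellTiter-Glo luminescence; AC50 values came from Hill-equation fits of concentration-response data.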

[19] = Cell Viability - SH-SY5Y (AID 544); conditions: SH-SY5Y neuroblastoma cell viability; viability change, negative = cytotoxic: at 92.2 µM (top of the series);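 also: 0% = DMSO alone and -100% = 100 µM tamoxifen; nearly all actives have a fitted effect of over 55% in size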
Procedure, shortened: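 Human neuroblastoma SH-SY5Y cells (1500/well) in complete medium were exposed to compounds for 40 hr at 37 °C; intracellular ATP was then quantified by CellTiter-Glo luminescence after 20 min at room temperature. AC50 came from Hill-equation concentration-response fits.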

Glucocorticoid receptor (Homo sapiens), sequence (P04150 whole entry, looked up, the tested form may be a part): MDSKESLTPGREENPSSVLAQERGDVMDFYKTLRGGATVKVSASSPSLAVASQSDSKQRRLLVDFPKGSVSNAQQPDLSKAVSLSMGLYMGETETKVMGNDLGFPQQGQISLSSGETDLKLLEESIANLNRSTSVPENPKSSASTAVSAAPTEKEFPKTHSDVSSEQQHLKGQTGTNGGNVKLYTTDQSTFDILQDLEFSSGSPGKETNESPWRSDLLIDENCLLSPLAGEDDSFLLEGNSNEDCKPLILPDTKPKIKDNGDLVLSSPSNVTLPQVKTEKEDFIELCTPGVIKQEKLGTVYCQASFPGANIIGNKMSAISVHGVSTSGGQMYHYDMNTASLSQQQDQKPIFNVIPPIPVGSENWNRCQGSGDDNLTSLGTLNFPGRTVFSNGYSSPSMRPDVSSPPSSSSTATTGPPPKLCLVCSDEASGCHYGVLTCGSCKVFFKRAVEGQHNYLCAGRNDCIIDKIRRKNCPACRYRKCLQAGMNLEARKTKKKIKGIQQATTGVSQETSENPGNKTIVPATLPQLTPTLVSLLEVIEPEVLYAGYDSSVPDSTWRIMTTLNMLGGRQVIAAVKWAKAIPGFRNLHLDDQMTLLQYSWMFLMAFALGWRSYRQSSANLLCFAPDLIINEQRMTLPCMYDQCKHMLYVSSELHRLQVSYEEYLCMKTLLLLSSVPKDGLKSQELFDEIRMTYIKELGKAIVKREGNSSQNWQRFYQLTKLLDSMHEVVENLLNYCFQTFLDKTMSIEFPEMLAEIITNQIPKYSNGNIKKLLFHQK
3',5'-cyclic-AMP phosphodiesterase 4B (Homo sapiens), sequence (Q07343 whole entry, looked up): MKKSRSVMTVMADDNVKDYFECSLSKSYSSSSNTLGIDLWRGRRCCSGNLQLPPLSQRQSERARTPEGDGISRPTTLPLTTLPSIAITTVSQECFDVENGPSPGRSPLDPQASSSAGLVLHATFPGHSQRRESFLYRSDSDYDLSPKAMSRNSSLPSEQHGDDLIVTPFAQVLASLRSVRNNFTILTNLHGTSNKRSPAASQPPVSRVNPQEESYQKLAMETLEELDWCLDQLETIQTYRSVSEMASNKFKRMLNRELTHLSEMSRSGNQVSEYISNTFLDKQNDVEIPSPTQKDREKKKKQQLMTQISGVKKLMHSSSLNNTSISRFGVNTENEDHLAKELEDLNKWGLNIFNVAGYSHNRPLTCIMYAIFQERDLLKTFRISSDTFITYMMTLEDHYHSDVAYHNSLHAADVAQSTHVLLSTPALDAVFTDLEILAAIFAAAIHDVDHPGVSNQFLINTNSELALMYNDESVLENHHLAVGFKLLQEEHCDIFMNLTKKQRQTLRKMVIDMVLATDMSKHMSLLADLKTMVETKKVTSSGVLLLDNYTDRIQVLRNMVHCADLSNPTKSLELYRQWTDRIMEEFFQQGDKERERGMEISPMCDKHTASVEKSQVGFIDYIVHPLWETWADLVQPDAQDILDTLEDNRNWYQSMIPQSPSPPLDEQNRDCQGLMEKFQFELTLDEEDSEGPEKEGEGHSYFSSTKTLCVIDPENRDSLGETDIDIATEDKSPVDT

CN(C)c1ccc(N=NS(=O)(=O)O)cc1
inactive: Potency [1] | Potency [3] | activity change, negative = cytotoxicity [5] 12.3% | Potency [6] | Potency [7] | Potency [8] | outcome [9] | outcome [10] | outcome [11] | outcome [12] | Potency [13] | Potency [14]
active: Potency [2] 31.6 µM | Potency [4] 0.126 µM

O=c1[nH]c2cc(C(F)(F)F)ccc2n1-c1cc(C(F)(F)F)ccc1O
inactive: Potency [15] > 46 µM | Potency [16] > 46 µM | outcome [17]

S=c1[nH]c2ccccc2s1
active: activity change, negative = cytotoxicity [18] -146%
inactive: Potency [2] | Potency [3] | Potency [4] | Potency [19] | activity change, negative = cytotoxicity [5] -20.5% | Potency [6] | Potency [7] | Potency [8] | outcome [9] | outcome [10] | outcome [11] | outcome [12] | Potency [13] | Potency [14]

CCCn1c(=O)c2[nH]c(-c3ccc(OCC(=O)NCCN)cc3)nc2n(CCC)c1=O
inactive: Potency [15] > 46 µM | Potency [16] > 46 µM | outcome [17]

c1ccc2sc(SSc3nc4ccccc4s3)nc2c1
inactive: Potency [2] | Potency [18] | Potency [3] | Potency [4] | Potency [19] | activity change, negative = cytotoxicity [5] -1.46% | Potency [6] | Potency [7] | Potency [8] | outcome [9] | outcome [10] | outcome [11] | outcome [12] | Potency [13] | Potency [14]

COc1ccccc1CNCCCCCCNCCCCCCCCNCCCCCCNCc1ccccc1OC
inactive: Potency [15] > 46 µM | Potency [16] > 46 µM | outcome [17]

O=C1NC(O)=NC1(c1ccccc1)c1ccccc1
inactive: Potency [15] > 46 µM | Potency [16] > 46 µM | outcome [17]

Nc1ccc(O)c([N+](=O)[O-])c1
active: Potency [18] 25.1 µM
inactive: Potency [3] | Potency [4] | activity change, negative = cytotoxicity [5] 0.95% | Potency [6] | Potency [7] | Potency [8] | outcome [9] | outcome [10] | outcome [11] | outcome [12] | Potency [13] | Potency [14]

O=C(O)/C=C\C(=O)O
inactive: Potency [1] | Potency [2] | Potency [18] | Potency [3] | Potency [4] | Potency [19] | activity change, negative = cytotoxicity [5] -6.17% | Potency [6] | Potency [7] | Potency [8] | outcome [9] | outcome [10] | outcome [11] | outcome [12] | Potency [13] | Potency [14]

Nc1nc2ccc([N+](=O)[O-])cc2s1
inactive: Potency [1] | Potency [3] | Potency [6] | Potency [7] | Potency [8] | outcome [9] | outcome [10] | outcome [11] | outcome [12] | Potency [13] | Potency [14]

CN1CCC[C@H]1c1cccnc1
inactive: Potency [2] | Potency [18] | Potency [3] | Potency [4] | Potency [19] | activity change, negative = cytotoxicity [5] 3.04% | Potency [6] | Potency [7] | Potency [8] | outcome [9] | outcome [10] | outcome [11] | outcome [12] | Potency [13] | Potency [14]

O=c1[nH]c2cc(Cl)c(Cl)cc2[nH]c1=O
inactive: Potency [15] > 46 µM | Potency [16] > 46 µM | outcome [17]

Cn1cc(C2=C(c3ccc(Cl)cc3Cl)C(=O)NC2=O)c2ccccc21
inactive: Potency [15] > 46 µM | Potency [16] > 46 µM | outcome [17]

O=C(O)Cc1ccc(-c2ccccc2)cc1
inactive: Potency [15] > 20.6 µM | Potency [16] > 20.6 µM | outcome [17]

CCCCCCCCCCCCCCCCCC(=O)O
inactive: Potency [2] | Potency [18] | Potency [3] | Potency [4] | Potency [19] | activity change, negative = cytotoxicity [5] -6.5% | Potency [6] | Potency [7] | Potency [8] | outcome [9] | outcome [10] | outcome [11] | outcome [12] | Potency [13] | Potency [14]

NCCSSCCN
inactive: Potency [15] > 46 µM | Potency [16] > 46 µM and > 9.22 µM | outcome [17]

CN(C)CCC(c1ccc(Cl)cc1)c1ccccn1 (stereo not drawn)
inactive: Potency [2] | Potency [18] | Potency [3] | Potency [4] | Potency [19] | activity change, negative = cytotoxicity [5] -6.06% | Potency [6] | Potency [7] | Potency [8] | outcome [9] | outcome [10] | outcome [11] | outcome [12] | Potency [13] | Potency [14]
